# Source: ChEMBL document CHEMBL3988442, “University of Dundee, Small-Polar-MMV Screening Library” (2021)
# Several values for one entry are separate records, joined by “and”; a condition that tells them apart may be missing. Identical values can stand only once. Among all 67,000 compounds or so, about 40 (0.06%) showed an effect of 50% or more. For the sample, strong results were picked, then their nearest neighbours and some compounds at random.
# Molecular target: T1, Coenzyme A biosynthesis bifunctional protein CoaBC (Mycobacterium tuberculosis (strain ATCC 25618 / H37Rv)) (UniProt P9WNZ1)
# T1 sequence (whole entry): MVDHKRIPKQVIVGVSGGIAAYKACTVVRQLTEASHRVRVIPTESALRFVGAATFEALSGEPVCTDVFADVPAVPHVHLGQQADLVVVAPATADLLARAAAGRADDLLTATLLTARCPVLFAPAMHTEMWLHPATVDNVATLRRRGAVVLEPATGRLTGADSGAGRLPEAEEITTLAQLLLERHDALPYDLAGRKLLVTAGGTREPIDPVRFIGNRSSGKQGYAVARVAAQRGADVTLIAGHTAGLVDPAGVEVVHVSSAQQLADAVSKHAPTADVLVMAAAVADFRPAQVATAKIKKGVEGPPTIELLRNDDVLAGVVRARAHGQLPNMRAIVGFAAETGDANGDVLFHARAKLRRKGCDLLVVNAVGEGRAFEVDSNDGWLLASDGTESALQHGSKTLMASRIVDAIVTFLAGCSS
# Assay: Biomol Green assay for MtCoaBC inhibitor, OD650 read
# Type: functional
# Design: scale not given: in the data most compounds retested in dose-response had high values
# Conditions: 30 µM
row,SMILES,Percent Effect
1,O=C(C1CC1)N1CCN2C[C@H](c3ccccc3)[C@@H](CO)[C@H]2C1,-2.91%
2,CCOCC1CCN(C(=O)C(c2c(F)cccc2F)N(C)C)CC1 (stereo not drawn),-0.163%
3,Cc1ccc(CN2CC[C@H]3OCC[C@@H](C(=O)NC4CC4)[C@@H]3C2)o1,3.34%
4,CC(C)N(Cc1ccc(Cl)c(Cl)c1)C(=O)Cn1cncn1,5.66%
5,O=C(O)COc1ccc(CN2CCCC(CCc3ccccc3)C2)cc1 (stereo not drawn),94.3% and 88.4%
6,O=C(NC1CCN(C2CC2)C1)c1cn(-c2ccc(F)cc2)nn1 (stereo not drawn),-3.95%
7,O=C([C@@H]1C[C@@H]2CCN(c3cccc(F)c3)C[C@H]2O1)N1CCCC1,-8.02%
8,c1cc(COC[C@@]23CCC[C@@H]2CN(C2CCOCC2)C3)ccn1,6.42%
9,CC1CCN(C[C@H]2CN3CC[C@H]2C[C@@H]3CNC(=O)c2ccco2)CC1,-15.2%
10,CN(C)CCO[C@@H]1CC[C@H]2[C@H]1OCCN2C(=O)c1ccccc1F,3.95%
11,Fc1cccc(O[C@@H]2C[C@H]3CN(Cc4ccccn4)CCN3C2)c1,0.483%
12,COCc1nc2cc(NCc3cc[nH]n3)ccc2o1,10.3%
13,CC1=N[C@@]2(CC[C@@H]3CN(C(=O)NCc4ccccc4C)C[C@@H]32)C(=O)N1,0.609%
14,CC(C)CCN1C[C@H]2C[C@H](C(=O)N3CCCC3)[C@@H](C1)O2,1.46%
15,CC(C)(C)N1CCCN(C(=O)c2csc(S(N)(=O)=O)c2)CC1,-6.17%
16,COC1CCN(CCNC(=O)NCC(C)c2cccc(C)c2)CC1 (stereo not drawn),-16.8%
17,Cn1cc(CN2CC[C@@H]3[C@@H]2CCN3C(=O)c2cccc(F)c2)cn1,5.07%
18,COCCN1C(=O)[C@]2(CC[C@@H]3CN(S(=O)(=O)CC(C)C)C[C@@H]32)N=C1C,-3.81%
19,COc1cnc(N2CCN(C)CC2)nc1-c1ccnn1C,5.52%
20,CC(C)N(Cc1ccc(Cl)c(Cl)c1)C(=O)CCn1cncn1,5.9%
21,COCCN1CC[C@@H]2CN(Cc3cccnc3OC)C[C@@H]2C1,-0.364%
22,COc1ccc(CN2CCCC2)cc1Oc1ccc(NC(C)=O)cc1,1.65%
23,CC1CCN(C(=O)[C@@H]2CC[C@@H]3[C@@H](CCN3c3ncc(F)cn3)O2)CC1,-4.84%
24,COCC(C)N1CCN(CCc2ccc3c(c2)CCO3)CC1 (stereo not drawn),4.17%
25,CC(NC(=O)CN1CCCC1=O)c1ccc(Cl)s1 (stereo not drawn),-0.806%
26,O=C(c1cnccn1)N1C[C@@H]2C[C@@H](c3nc(C4CC4)cs3)O[C@@H]2C1,2.75%
27,O=C(NC1CCC1)[C@@H]1C[C@@H]2CCN(Cc3ccncc3)C[C@H]2O1,4.7%
28,Cc1ccc(N2C[C@H]3CCC[C@@H](CN4CCOCC4)[C@H]3C2)nn1,4.17%
